Source: ChEMBL document CHEMBL1961873, “Compounds: GSK PKIS; Assays: Nanosyn kinase panel” (2012)
Where “and” joins values, the source holds several entries; their conditions need not be identical. Identical values can stand only once.

Assays:
[1] = target: Protein kinase C gamma type (Homo sapiens) (UniProt P05129); settings: at 1 µM;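 also: each value is an averaged percent inhibition of the enzyme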
[2] = target: T1, Protein kinase C iota type (Homo sapiens) (UniProt P41743); settings: at 0.1 µM
T1 sequence (whole entry): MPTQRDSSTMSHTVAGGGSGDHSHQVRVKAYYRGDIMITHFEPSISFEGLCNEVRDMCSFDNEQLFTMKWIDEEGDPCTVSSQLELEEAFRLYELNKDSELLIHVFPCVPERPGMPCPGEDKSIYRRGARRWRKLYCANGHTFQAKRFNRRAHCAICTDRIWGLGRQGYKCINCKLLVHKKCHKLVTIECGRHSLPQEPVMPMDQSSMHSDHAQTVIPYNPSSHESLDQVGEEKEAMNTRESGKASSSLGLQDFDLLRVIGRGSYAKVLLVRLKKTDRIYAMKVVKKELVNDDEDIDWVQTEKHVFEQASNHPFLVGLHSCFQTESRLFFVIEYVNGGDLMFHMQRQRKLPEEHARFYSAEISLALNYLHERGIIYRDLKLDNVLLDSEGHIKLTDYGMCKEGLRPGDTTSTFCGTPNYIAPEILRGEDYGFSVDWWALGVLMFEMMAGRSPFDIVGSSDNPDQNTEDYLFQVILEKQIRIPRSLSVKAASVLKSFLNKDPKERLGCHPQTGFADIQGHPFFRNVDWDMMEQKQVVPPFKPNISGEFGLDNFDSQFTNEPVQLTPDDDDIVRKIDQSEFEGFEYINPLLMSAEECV

[3] = target: T1, Protein kinase C iota type (Homo sapiens); settings: at 1 µM
[4] = target: Protein kinase C theta type (Homo sapiens) (UniProt Q04759); settings: at 0.1 µM
[5] = target: Protein kinase C theta type (Homo sapiens) (UniProt Q04759); settings: at 1 µM
[6] = target: Protein kinase C beta type (Homo sapiens) (UniProt P05771); settings: at 0.1 µM
[7] = target: Protein kinase C beta type (Homo sapiens) (UniProt P05771); settings: at 1 µM
[8] = target: T2, Serine/threonine-protein kinase D1 (Homo sapiens) (UniProt Q15139); settings: at 0.1 µM
T2 sequence (whole entry): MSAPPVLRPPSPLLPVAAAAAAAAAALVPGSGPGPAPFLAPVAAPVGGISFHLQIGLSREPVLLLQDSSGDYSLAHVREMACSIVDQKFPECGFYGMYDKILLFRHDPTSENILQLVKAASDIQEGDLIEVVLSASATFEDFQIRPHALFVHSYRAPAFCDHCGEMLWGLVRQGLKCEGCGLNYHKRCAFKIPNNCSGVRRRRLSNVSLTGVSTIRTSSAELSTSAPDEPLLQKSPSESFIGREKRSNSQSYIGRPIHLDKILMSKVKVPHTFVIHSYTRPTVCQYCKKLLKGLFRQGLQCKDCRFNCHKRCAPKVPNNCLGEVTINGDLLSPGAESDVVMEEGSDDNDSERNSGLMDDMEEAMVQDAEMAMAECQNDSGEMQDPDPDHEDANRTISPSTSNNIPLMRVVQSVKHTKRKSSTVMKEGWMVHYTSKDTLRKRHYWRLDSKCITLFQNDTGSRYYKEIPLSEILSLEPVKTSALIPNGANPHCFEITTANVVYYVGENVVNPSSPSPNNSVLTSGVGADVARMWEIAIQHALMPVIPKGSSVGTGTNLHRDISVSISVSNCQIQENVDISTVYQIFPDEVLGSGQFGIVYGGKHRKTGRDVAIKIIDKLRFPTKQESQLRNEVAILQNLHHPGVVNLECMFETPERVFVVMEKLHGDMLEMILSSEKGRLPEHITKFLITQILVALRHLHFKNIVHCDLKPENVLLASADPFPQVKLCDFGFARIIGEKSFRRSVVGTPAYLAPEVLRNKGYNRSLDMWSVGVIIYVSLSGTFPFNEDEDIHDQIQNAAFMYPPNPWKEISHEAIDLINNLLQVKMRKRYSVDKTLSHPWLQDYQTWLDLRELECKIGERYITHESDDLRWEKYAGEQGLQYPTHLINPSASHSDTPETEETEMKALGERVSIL

[9] = target: T2, Serine/threonine-protein kinase D1 (Homo sapiens); settings: at 1 µM
[10] = target: T3, Serine/threonine-protein kinase D2 (Homo sapiens) (UniProt Q9BZL6); settings: at 0.1 µM
T3 sequence (whole entry): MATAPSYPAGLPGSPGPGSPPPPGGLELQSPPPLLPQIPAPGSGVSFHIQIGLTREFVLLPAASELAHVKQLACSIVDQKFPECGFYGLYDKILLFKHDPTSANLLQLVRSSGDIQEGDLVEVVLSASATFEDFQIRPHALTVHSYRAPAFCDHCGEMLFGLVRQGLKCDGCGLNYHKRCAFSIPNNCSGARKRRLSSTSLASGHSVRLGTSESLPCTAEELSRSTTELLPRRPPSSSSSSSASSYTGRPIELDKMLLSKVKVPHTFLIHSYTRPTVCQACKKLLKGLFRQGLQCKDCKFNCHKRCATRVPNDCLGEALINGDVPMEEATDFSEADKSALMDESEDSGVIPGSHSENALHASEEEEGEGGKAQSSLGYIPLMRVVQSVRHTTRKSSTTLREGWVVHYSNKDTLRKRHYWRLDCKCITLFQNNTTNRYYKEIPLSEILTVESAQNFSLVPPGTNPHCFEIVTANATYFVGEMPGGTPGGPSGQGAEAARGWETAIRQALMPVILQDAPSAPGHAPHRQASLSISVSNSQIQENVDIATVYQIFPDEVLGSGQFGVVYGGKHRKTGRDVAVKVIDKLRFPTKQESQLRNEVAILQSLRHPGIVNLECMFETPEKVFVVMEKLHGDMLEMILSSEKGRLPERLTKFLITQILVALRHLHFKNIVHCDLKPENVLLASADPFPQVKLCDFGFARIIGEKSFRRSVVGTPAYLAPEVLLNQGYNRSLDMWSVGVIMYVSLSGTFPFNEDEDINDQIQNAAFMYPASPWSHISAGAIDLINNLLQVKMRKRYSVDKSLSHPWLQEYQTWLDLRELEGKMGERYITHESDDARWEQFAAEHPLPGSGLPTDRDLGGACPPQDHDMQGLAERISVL

[11] = target: T3, Serine/threonine-protein kinase D2 (Homo sapiens); settings: at 1 µM
[12] = target: T4, Serine/threonine-protein kinase D3 (Homo sapiens) (UniProt O94806); settings: at 0.1 µM
T4 sequence (whole entry): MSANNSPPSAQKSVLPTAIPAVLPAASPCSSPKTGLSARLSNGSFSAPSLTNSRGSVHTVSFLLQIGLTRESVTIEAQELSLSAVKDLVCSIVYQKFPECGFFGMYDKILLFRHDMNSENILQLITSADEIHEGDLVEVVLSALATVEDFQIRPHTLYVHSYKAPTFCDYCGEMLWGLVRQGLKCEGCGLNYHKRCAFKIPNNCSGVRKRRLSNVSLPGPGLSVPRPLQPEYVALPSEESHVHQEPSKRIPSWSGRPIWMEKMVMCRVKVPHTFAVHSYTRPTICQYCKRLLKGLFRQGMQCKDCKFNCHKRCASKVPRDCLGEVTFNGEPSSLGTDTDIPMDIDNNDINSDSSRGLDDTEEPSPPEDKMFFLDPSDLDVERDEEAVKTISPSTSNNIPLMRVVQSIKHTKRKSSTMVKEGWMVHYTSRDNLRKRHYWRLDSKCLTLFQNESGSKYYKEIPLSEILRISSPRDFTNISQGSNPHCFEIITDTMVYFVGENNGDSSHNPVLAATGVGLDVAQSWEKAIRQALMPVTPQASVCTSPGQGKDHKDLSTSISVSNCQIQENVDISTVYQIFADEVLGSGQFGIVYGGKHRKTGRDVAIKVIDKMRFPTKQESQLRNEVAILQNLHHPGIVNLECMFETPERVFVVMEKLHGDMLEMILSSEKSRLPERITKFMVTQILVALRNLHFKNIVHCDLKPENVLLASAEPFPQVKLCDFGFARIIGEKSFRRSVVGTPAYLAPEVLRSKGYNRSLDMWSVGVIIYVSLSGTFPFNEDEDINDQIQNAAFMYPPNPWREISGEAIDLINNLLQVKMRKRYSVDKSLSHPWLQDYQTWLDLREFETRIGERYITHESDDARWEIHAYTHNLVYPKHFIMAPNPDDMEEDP

[13] = target: T4, Serine/threonine-protein kinase D3 (Homo sapiens); settings: at 1 µM
[14] = target: T5, cGMP-dependent protein kinase 1 (Homo sapiens) (UniProt Q13976); settings: at 0.1 µM
T5 sequence (whole entry): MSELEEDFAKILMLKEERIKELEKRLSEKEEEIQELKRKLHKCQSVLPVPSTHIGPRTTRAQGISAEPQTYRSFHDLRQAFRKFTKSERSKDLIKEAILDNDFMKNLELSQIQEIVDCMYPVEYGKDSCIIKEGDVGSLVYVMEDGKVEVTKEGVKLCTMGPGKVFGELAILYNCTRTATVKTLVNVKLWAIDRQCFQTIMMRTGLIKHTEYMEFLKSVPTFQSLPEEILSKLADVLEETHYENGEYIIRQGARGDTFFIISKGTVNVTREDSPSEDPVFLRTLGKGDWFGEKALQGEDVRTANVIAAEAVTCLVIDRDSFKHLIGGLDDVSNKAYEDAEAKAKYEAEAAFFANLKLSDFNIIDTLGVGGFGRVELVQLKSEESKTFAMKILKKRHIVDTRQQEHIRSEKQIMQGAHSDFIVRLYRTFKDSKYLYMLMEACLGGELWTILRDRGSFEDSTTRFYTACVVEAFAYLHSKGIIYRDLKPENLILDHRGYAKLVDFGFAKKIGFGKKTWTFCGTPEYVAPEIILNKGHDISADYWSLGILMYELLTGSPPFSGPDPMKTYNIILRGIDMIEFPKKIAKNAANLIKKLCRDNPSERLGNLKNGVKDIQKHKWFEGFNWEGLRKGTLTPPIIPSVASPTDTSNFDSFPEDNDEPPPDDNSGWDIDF

[15] = target: T5, cGMP-dependent protein kinase 1 (Homo sapiens); settings: at 1 µM
[16] = target: T6, cGMP-dependent protein kinase 2 (Homo sapiens) (UniProt Q13237); settings: at 0.1 µM
T6 sequence (whole entry): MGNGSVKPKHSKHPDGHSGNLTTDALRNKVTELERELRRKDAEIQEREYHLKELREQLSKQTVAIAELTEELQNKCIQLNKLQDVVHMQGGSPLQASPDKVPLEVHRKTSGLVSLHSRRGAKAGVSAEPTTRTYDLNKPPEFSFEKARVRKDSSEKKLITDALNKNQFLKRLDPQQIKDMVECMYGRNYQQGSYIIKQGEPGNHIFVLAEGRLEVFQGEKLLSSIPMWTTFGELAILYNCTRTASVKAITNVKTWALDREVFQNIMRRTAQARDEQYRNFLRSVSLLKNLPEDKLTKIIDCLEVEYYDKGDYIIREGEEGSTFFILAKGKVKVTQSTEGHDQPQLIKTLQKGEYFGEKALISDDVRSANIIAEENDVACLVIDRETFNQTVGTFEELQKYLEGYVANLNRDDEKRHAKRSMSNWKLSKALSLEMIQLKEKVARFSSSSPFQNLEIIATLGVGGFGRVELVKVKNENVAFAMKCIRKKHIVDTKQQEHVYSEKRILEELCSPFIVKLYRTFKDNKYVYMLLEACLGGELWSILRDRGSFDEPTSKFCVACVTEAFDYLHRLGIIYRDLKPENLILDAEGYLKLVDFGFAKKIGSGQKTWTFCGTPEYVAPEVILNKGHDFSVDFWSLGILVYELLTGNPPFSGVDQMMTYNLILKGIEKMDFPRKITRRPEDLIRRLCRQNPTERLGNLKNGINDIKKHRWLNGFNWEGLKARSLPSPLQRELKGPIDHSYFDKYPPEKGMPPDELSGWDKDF

[17] = target: T6, cGMP-dependent protein kinase 2 (Homo sapiens); settings: at 1 µM
[18] = target: T7, cAMP-dependent protein kinase catalytic subunit PRKX (Homo sapiens) (UniProt P51817); settings: at 0.1 µM
T7 sequence (whole entry): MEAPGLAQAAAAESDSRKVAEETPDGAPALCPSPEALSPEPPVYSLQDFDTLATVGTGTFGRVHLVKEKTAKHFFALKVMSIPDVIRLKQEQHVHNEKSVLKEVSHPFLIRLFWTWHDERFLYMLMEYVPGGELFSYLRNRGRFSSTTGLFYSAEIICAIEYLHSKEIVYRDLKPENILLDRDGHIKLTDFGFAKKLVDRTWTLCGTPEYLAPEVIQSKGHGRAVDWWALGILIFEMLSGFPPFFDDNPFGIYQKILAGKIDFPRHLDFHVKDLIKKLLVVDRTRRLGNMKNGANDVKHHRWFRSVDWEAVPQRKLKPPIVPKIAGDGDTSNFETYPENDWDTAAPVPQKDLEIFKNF

[19] = target: T7, cAMP-dependent protein kinase catalytic subunit PRKX (Homo sapiens); settings: at 1 µM
[20] = target: Rho-associated protein kinase 1 (Homo sapiens) (UniProt Q13464); settings: at 0.1 µM;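 also: values are mean percent inhibition of ROCK1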
Sequence of Rho-associated protein kinase 1 (Homo sapiens) (Q13464 2-1354 limits assumed): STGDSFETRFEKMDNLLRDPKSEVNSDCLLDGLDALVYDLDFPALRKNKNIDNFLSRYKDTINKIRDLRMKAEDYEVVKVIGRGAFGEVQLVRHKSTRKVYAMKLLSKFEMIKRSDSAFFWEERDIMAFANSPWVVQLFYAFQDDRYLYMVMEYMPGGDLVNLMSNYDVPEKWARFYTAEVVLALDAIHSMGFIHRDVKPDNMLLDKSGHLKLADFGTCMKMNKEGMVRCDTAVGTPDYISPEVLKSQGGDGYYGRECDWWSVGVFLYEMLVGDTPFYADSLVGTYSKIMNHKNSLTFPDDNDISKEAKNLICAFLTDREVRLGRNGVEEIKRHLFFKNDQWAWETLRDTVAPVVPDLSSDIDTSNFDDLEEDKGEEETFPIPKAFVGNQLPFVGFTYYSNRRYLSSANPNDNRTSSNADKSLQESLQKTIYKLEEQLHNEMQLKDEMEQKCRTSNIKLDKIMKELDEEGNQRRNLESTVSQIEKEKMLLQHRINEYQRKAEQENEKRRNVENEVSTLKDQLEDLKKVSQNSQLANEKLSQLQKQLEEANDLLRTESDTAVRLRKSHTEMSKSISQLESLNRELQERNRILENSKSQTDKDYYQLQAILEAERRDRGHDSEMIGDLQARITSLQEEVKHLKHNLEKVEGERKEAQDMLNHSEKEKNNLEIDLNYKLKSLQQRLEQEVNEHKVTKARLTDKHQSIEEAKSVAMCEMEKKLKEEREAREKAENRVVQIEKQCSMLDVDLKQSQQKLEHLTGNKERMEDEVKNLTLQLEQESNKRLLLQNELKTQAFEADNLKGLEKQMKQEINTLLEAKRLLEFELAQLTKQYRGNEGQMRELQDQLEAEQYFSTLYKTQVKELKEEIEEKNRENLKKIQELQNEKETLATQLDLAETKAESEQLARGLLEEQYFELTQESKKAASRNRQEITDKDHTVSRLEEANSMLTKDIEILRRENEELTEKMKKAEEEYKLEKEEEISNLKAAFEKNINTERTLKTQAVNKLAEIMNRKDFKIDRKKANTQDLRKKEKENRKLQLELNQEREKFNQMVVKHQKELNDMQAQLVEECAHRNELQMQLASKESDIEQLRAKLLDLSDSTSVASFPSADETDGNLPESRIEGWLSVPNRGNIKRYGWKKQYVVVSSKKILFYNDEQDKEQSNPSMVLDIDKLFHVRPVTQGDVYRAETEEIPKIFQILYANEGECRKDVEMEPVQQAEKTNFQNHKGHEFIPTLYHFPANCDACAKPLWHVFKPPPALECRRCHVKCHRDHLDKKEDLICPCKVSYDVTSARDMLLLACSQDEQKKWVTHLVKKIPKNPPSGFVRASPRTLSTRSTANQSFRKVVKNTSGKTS

Sequence of Protein kinase C theta type (Homo sapiens) (Q04759 whole entry, looked up): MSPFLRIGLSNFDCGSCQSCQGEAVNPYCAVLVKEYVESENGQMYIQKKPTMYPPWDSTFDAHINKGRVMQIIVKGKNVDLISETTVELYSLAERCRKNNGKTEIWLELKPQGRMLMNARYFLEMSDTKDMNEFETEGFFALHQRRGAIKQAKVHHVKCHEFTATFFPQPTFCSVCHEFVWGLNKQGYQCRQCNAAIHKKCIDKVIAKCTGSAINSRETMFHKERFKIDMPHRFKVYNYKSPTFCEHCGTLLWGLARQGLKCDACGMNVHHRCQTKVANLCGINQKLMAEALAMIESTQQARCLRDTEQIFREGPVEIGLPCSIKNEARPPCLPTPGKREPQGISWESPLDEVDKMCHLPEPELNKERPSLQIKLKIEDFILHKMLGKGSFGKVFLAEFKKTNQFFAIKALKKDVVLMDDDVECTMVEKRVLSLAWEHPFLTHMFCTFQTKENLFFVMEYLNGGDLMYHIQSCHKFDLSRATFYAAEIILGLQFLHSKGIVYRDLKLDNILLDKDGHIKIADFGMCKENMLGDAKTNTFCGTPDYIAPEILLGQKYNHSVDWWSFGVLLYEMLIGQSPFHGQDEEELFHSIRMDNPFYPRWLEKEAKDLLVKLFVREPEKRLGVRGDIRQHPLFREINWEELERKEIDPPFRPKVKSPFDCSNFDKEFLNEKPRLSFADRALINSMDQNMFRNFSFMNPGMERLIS
Sequence of Protein kinase C beta type (Homo sapiens) (P05771 2-671 limits assumed): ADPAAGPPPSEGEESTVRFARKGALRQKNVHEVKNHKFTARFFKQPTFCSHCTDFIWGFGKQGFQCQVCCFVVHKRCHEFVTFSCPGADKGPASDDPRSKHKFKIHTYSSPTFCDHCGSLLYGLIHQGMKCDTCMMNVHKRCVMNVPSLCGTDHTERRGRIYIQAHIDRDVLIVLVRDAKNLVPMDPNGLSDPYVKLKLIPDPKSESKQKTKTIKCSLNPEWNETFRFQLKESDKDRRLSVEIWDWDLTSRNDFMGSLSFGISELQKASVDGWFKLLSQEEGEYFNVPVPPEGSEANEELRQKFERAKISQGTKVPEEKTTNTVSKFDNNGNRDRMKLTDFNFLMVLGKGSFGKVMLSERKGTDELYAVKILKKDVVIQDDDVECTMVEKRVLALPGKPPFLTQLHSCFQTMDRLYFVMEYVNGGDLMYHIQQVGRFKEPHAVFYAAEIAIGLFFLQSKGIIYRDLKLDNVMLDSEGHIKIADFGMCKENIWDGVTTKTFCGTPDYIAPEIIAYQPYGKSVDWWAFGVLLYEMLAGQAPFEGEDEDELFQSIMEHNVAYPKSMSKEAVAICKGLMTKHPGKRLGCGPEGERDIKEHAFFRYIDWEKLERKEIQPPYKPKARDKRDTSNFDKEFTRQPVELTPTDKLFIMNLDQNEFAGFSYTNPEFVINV

Row | SMILES | inhibition [1] | inhibition [2] | inhibition [3] | inhibition [4] | inhibition [5] | inhibition [6] | inhibition [7] | inhibition [8] | inhibition [9] | inhibition [10] | inhibition [11] | inhibition [12] | inhibition [13] | inhibition [14] | inhibition [15] | inhibition [16] | inhibition [17] | inhibition [18] | inhibition [19] | inhibition [20]
1 | CNC(=O)c1cncc(/C=C/c2ccccc2C)c1 | 4.82% | 0.25% | 1.08% | 2.42% | 5.04% | 0.51% | 3.14% | 3.24% | 5.01% | 3.71% | 3.79% | 3.31% | 4.34% | 4.05% | 5.68% | 2.97% | 5.05% | 3.99% | 6.15% | 1.2%
2 | Nc1ncnc2occ(-c3ccc(NC(=O)Nc4cc(C(F)(F)F)ccc4F)cc3)c12 | 4.25% and -2.46% | 1.22% and 0.26% | 2.9% and 0.4% | 0.8% and -1.06% | -0.69% and -1.44% | 0.86% and -0.64% | 1.67% and 0.08% | 1.55% and -2.08% | 2.08% and -1.19% | 1.19% and -0.28% | 1.3% and 0.14% | 2.15% and -1.96% | 1.95% and -2.28% | 2.47% and 0.31% | 1.42% and 0.75% | 1.4% and 0.27% | 2.16% and 1.02% | 0.81% and 0.1% | -1.13% and -0.05% | 1.07% and 0.31%
3 | Cc1c2ccc(N(C)c3ccnc(Nc4cccc(S(N)(=O)=O)c4)n3)cc2nn1C | 6.91% | 1.66% | 2.75% | 1.34% | 2.51% | 1.36% | 2.7% | -0.64% | 2.68% | 1.1% | 0.98% | 2.69% | 2.71% | 3.15% | 5.31% | 2.54% | 4.29% | 2.29% | 1.21% | 1.12%
